Laboratory results as given in PubChem BioAssay (NCATS).
Results filed as inconclusive are left out. Where a call stands in place of a potency, no number is given. Activity calls are given as the source filed them. The call rests on the fitted dose curve; in most records, active means well fitted curve in the direction sought with a large enough effect; inconclusive means small, poorly fitted or top-dose-only effect, or another doubt; inactive means no such curve, though single readings can be large; an effect the other way counts as inactive or inconclusive.

Legend:
[1] = qHTS of pediatric cancer cell lines to identify multiple opportunities for drug repurposing: Primary screen for SJ-GBM2 cells (AID 1347091); further: potency means the concentration at half of the fitted maximal effect
In short: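 Eight- or eleven-point concentration series, 48 h treatment at 37 degrees C in growth media; readout CellTiter-Glo luminescence. Potency and efficacy were taken from the concentration-response curves.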

[2] = qHTS of pediatric cancer cell lines to identify multiple opportunities for drug repurposing: Primary screen for BT-37 cells (AID 1347094); further: potency means the concentration at half of the fitted maximal effect
In short: (§1)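 Primary screen of approved and investigational compounds on cells in growth media at 37 degrees C, 5% CO2. MIPE set at 11-point and NPC set at 8-point dilutions; viability scored by ATP-based luminescence at 48 hours.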

[3] = qHTS of pediatric cancer cell lines to identify multiple opportunities for drug repurposing: Primary screen for NB-EBc1 cells (AID 1347095); further: potency means the concentration at half of the fitted maximal effect
In short: as §1

[4] = qHTS of pediatric cancer cell lines to identify multiple opportunities for drug repurposing: Primary screen for U-2 OS cells (AID 1347096); further: nearly all actives have a fitted effect of over 50% in size
In short: (§2)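 Cells (500-1,000/well) in growth media were settled 5 h at 37 degrees C, then given compounds for 48 h. Viability was read as CellTiter-Glo luminescence. Primary runs used MIPE at 11 points (0.78 nM-46 µM) and NPC at 8 points (0.59 nM-46 µM); follow-ups used 11 points.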

[5] = qHTS of pediatric cancer cell lines to identify multiple opportunities for drug repurposing: Primary screen for Saos-2 cells (AID 1347097); further: nearly all actives have a fitted effect of over 40% in size; further: potency means the concentration at half of the fitted maximal effect
In short: as §1

[6] = qHTS of pediatric cancer cell lines to identify multiple opportunities for drug repurposing: Primary screen for SK-N-SH cells (AID 1347098); further: nearly all actives have a fitted effect of over 65% in size; further: potency means the concentration at half of the fitted maximal effect
In short: (§3)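 Cells (500-1,000/well) rested 5 h, then received compounds for 48 h; metabolically active cells were measured by CellTiter-Glo luminescence. Final concentrations spanned up to 46 µM (MIPE, 11-point) or 0.59 nM-46 µM (NPC, 8-point) in primary screens, 11-point in follow-ups.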

[7] = qHTS of pediatric cancer cell lines to identify multiple opportunities for drug repurposing: Primary screen for NB1643 cells (AID 1347099); further: nearly all actives have a fitted effect of over 50% in size; further: potency means the concentration at half of the fitted maximal effect
In short: as §1

[8] = qHTS of pediatric cancer cell lines to identify multiple opportunities for drug repurposing: Primary screen for LAN-5 cells (AID 1347100)
In short: as §2

[9] = qHTS of pediatric cancer cell lines to identify multiple opportunities for drug repurposing: Primary screen for BT-12 cells (AID 1347101); further: nearly all actives have a fitted effect of over 25% in size
In short: as §3

[10] = qHTS of pediatric cancer cell lines to identify multiple opportunities for drug repurposing: Primary screen for Rh18 cells (AID 1347102); further: nearly all actives have a fitted effect of over 65% in size
In short: as §2

[11] = qHTS of pediatric cancer cell lines to identify multiple opportunities for drug repurposing: Primary screen for OHS-50 cells (AID 1347103); further: nearly all actives have a fitted effect of over 40% in size; further: potency means the concentration at half of the fitted maximal effect
In short: as §3

[12] = qHTS of pediatric cancer cell lines to identify multiple opportunities for drug repurposing: Primary screen for RD cells (AID 1347104); further: nearly all actives have a fitted effect of over 55% in size; further: potency means the concentration at half of the fitted maximal effect
In short: as §1

[13] = qHTS of pediatric cancer cell lines to identify multiple opportunities for drug repurposing: Primary screen for MG 63 (6-TG R) cells (AID 1347105); further: nearly all actives have a fitted effect of over 50% in size; further: potency means the concentration at half of the fitted maximal effect
In short: as §1

[14] = qHTS of pediatric cancer cell lines to identify multiple opportunities for drug repurposing: Primary screen for control Hh wild type fibroblast cells (AID 1347106);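 further: series mostly up to about 46 µM; a drop in luminescence marks cytotoxicity and a rise apparent proliferation; nearly all actives have a fitted effect of over 55% in size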
In short: as §2

[15] = qHTS of pediatric cancer cell lines to identify multiple opportunities for drug repurposing: Primary screen for Rh30 cells (AID 1347107); further: series mostly up to about 46 µM; nearly all actives have a fitted effect of over 75% in size
In short: as §2

[16] = qHTS of pediatric cancer cell lines to identify multiple opportunities for drug repurposing: Primary screen for Rh41 cells (AID 1347108); further: nearly all actives have a fitted effect of over 70% in size; further: potency means the concentration at half of the fitted maximal effect
In short: as §1

[17] = qHTS of pediatric cancer cell lines to identify multiple opportunities for drug repurposing: Primary screen for A673 cells (AID 1347092); further: nearly all actives have a fitted effect of over 45% in size; further: potency means the concentration at half of the fitted maximal effect
In short: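 Cell viability of A673 measured by CellTiter-Glo ATP luminescence after 48 hours compound exposure. Dilution series spanned 0.78 nM to 46 µM (MIPE, 11-point) or 0.59 nM to 46 µM (NPC, 8-point); bortezomib 2.3 uM positive control.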

[18] = qHTS of pediatric cancer cell lines to identify multiple opportunities for drug repurposing: Primary screen for SK-N-MC cells (AID 1347093); further: potency means the concentration at half of the fitted maximal effect
In short: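 Metabolically active cells were quantified by ATP-dependent luminescence (CellTiter-Glo, 15 min at room temperature) following 48 h treatment. Cells had been plated at 500-1,000 per well and settled for 5 h beforehand.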

| Structure (SMILES) | Potency [1] | Potency [2] | Potency [3] | Potency [4] | Potency [5] | Potency [6] | Potency [7] | Potency [8] | Potency [9] | Potency [10] | Potency [11] | Potency [12] | Potency [13] | Potency [14] | Potency [15] | Potency [16] | Potency [17] | Potency [18] |
| --- | --- | --- | --- | --- | --- | --- | --- | --- | --- | --- | --- | --- | --- | --- | --- | --- | --- | --- |
| C1COC(NC(C2CC2)C2CC2)=N1 | inactive | inactive | inactive | inactive | inactive | inactive | inactive | inactive | inactive | inactive | inactive | inactive | inactive | inactive | inactive | inactive | – | – |
| Nc1cccc(S(=O)(=O)N2CCCN(S(=O)(=O)c3ccc4c(c3)OCCO4)CC2)c1 | – | inactive | inactive | inactive | – | – | – | inactive | – | inactive | – | inactive | inactive | inactive | inactive | – | inactive | inactive |
| NNCCc1ccccc1 | inactive | inactive | inactive | – | inactive | – | – | – | – | inactive | inactive | inactive | inactive | inactive | inactive | inactive | – | – |
| NC[C@H](O)c1ccc(O)c(O)c1 | inactive | inactive | inactive | inactive | inactive | inactive | inactive | inactive | inactive | inactive | inactive | inactive | inactive | inactive | inactive | inactive | – | – |
| N#Cc1ccc(C(c2ccc(C#N)cc2)n2cncn2)cc1 | inactive | – | inactive | inactive | – | – | – | inactive | – | inactive | – | – | – | inactive | – | – | – | – |
| CCc1cc(Nc2nccc(-c3c(-c4ccc(OC)c(C(=O)Nc5c(F)cccc5F)c4)nc4ccccn34)n2)c(OC)cc1N1CCC(N2CCN(S(C)(=O)=O)CC2)CC1 | inactive | – | – | inactive | 18.7 µM (active) | 21.5 µM (active) | inactive | – | – | inactive | – | – | 18.7 µM (active) | – | – | – | – | – |
| CCCc1nn(C)c2c(=O)[nH]c(-c3cc(S(=O)(=O)N4CCN(C)CC4)ccc3OCC)nc12 | inactive | inactive | inactive | inactive | inactive | inactive | – | inactive | – | inactive | – | – | inactive | inactive | inactive | – | – | – |
| COc1ccc(COc2cc3oc(=O)c4cc(C(C)O)ccc4c3cc2OC)cc1 (centres undefined) | 10.5 µM (active) | – | 10.5 µM (active) | inactive | 14.8 µM (active) | – | inactive | inactive | – | – | – | – | 18.7 µM (active) | – | – | 18.7 µM (active) | – | – |
| O=S(=O)(N=Cc1c(O)ccc2ccccc12)c1cccs1 | – | inactive | – | inactive | 18.7 µM (active) | inactive | – | inactive | – | inactive | – | inactive | 2.35 µM (active) | – | inactive | 3.72 µM (active) | – | 9.35 µM (active) |
| CCC(=O)N[C@H]1CC[C@H](C(=O)N(C)c2ccc(-c3nc4ccccc4o3)cc2)C1 | – | – | inactive | inactive | inactive | 0.961 µM (active) | 1.66 µM (active) | – | – | inactive | 19.3 µM (active) | 3.32 µM (active) | – | – | inactive | – | – | 0.833 µM (active) |
| CCOc1ccc(Cc2cc([C@@H]3O[C@H](CO)[C@@H](O)[C@H](O)[C@@H]3O)ccc2Cl)cc1 | – | – | – | inactive | – | – | inactive | – | – | inactive | – | – | inactive | inactive | inactive | inactive | 23.5 µM (active) | 20.9 µM (active) |
| Cc1cccc(-c2nn(C(=S)Nc3ccccc3)cc2-c2ccnc3ccccc23)n1 | – | inactive | inactive | inactive | – | inactive | inactive | inactive | – | inactive | – | inactive | inactive | inactive | inactive | inactive | – | inactive |
| COc1ccccc1[C@H](c1cccc2ccccc12)[C@@](C)(C#N)C(=O)N1CCC(c2cccc(C(F)(F)F)c2)CC1 | – | 17.2 µM (active) | 6.62 µM (active) | – | – | 19.2 µM (active) | – | – | – | – | 1.09 µM (active) | – | – | inactive | inactive | 5.9 µM (active) | – | 1.18 µM (active) |
| Nc1nccc(-c2ccc3noc(-c4ccc(Cl)cc4)c3c2)n1 | – | – | inactive | inactive | inactive | – | 16.6 µM (active) | inactive | – | inactive | – | inactive | inactive | – | inactive | inactive | 7.43 µM (active) | 10.5 µM (active) |
